Screening data (PubChem)
Rows were chosen to be rich in hits. Some 7.5% of all compounds tested hit in one or more screens of this group.
ELG1 genotox: induces genotoxicity in HEK293T cells with luciferase-tagged ELG1 | AID 504466 | HEK293T ELG1-luciferase reporter, luminescence, 16 h | 1.3% of 330,000 active | Potency, µM (highest dose often 46 µM), for inactives: at the highest dose activity change, positive = activation, usual class: activators; also: % of control where 0% means no effect; nearly all actives have a fitted effect of over 60% in size
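Genotoxicity was scored as increased ELG1-luciferase reporter signal, measured by ONE-Glo luminescence (30 min, room temperature). Compound or vehicle exposure of the HEK293T reporter cells lasted 16 hr at 37°C.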
NPC1 promoter act: NPC1 promoter activation. Huh7 NPC1 promoter luciferase reporter, 24 h. Potency, µM (doses to about 9.22 µM), for the others: at the top dose activation, most hits filed as activators. 2.4% of 320,000 active. AID 485313; also: % of control where 0% means no effect; nearly all actives have a fitted effect of over 60% in size
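NPC1 promoter–luciferase Huh7 cells; 24 h compound; luminescence.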
Luc counter: blocks Kinase-Glo luciferase, a counter-screen artifact; AID 1379; 0.28% of 200,000 active; Q27757; Kinase-Glo luciferase, ATP luminescence, 8 min; Potency, µM (top dose mostly 38.3 µM), inactives show top-dose activity change, negative = inhibition, hits mostly inhibitors; also: % is scaled to controls: 0 for no effect and ±100 for the full control effect; nearly all actives have a fitted effect of over 60% in size
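Inhibition of Kinase-Glo luciferase light generation was assessed at 10 uM ATP in pH 7.2 imidazole buffer, with luminescence measured after eight minutes at ambient temperature.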
SMN2 splice up: increases expression of the SMN2 splice variant | HEK293 SMN2-luciferase splicing reporter, luminescence, 30-36 h | Potency, µM (highest dose often 46.1 µM), for inactives: at the highest dose activity change, positive = activation, hits mostly activators | 2.8% of 210,000 active | AID 1458; also: % of control where 0% means no effect; nearly all actives have a fitted effect of over 55% in size
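HEK293 cells carry an SMN2 minigene-luciferase reporter in which exon 7 inclusion puts luciferase in frame. Cells were seeded at 2000 cells/well, attached for 10-12 hours, then exposed to compounds for 30-36 hours at 37C before ONE-Glo luminescence.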
Rab9 promoter act: Rab9 promoter activation | 2.8% of 320,000 active | Potency, µM (top dose mostly 9.22 µM), for the others: top-dose activation, negative = inhibition, usual class: activators | Huh7 Rab9 promoter-luciferase reporter, luminescence, 24 h; also: % of control where 0% means no effect; nearly all actives have a fitted effect of over 60% in size
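Cells were plated at 1500 per well in reduced-serum medium with 10% FBS and left 2 h. Compound in DMSO was then added for 24 h at 37 °C. Reporter signal was read by luminescence after 10 min with luciferase detection reagent.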
FLuc counter: counter-screen for miR-21 project: firefly luciferase inhibitors or activators. P08659. purified FLuc, Km substrates, luminescence inhibition. Potency, µM (top dose mostly 57.5 µM), without a hit: at the highest dose activity change, negative = inhibition, actives largely listed as inhibitors. 6.9% of 360,000 active;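 also: plate controls were vehicle for no effect and reference inhibitor for full effect; nearly all actives have a fitted effect of over 55% in size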
Target sequence (P08659 whole entry, looked up): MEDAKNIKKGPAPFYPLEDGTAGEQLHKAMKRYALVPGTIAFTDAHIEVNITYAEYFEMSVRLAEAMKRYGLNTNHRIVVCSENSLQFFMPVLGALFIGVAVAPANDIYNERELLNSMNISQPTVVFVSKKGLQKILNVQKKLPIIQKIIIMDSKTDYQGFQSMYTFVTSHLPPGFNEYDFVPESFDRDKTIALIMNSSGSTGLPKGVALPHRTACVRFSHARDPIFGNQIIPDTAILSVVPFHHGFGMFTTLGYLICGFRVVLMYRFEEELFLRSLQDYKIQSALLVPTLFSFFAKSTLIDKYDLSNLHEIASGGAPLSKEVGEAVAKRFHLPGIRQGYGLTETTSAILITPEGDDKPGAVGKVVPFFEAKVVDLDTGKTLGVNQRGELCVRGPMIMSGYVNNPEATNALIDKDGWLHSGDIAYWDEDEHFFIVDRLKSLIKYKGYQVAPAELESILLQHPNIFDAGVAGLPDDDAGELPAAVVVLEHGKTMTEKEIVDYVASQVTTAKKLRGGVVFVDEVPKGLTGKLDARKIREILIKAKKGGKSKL
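Purified P. pyralis luciferase, 10 nM final, with Km-level 10 uM D-luciferin and 10 uM ATP in 50 mM Tris acetate pH 7.5, 10 mM Mg acetate, 0.01% Tween-20, 0.05% BSA; 6-point qHTS titration about 60 µM downward; luminescence read.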
An asterisk follows results filed as active; [ ] = dose if it differs, or a comment. Calls follow the shape of the dose curve; as a rule, active = well fitted curve in the direction sought with a large enough effect; inconclusive = small, poorly fitted or top-dose-only effect, or another doubt; inactive = no such curve, though single readings can be large; an effect the other way counts as inactive or inconclusive. Potency is read from the fitted curve at half-maximal effect.

For COc1cc(OC)c(Nc2nc3ccccc3nc2-n2nc(C)cc2C)cc1Cl the results were SMN2 splice up 0% and FLuc counter -2%.
`Cc1cccc(-n2c(C)cc(C=C(C#N)C#N)c2C)c1` gave ELG1 genotox 3%, NPC1 promoter act -1%, Luc counter 1%, SMN2 splice up -15%, Rab9 promoter act -1% and FLuc counter 1%.
COc1ccc(CNC(=O)c2cnc(N3CCOCC3)c3ccccc23)cc1 was read as FLuc counter 4%.
O=C(OCc1ccccc1)[C@@H]1COC(c2ccc(Br)cc2)=N1 was read as Luc counter 2%[39.9 µM].
Screening CC(=O)N1CC=CC1(C)C(=O)NCC1CC1 (stereo not given) returned Luc counter -6% and SMN2 splice up 11µM*.
Cc1nn(CC(=O)N2CCc3ccccc3C2)c(C)c1Cl was read as ELG1 genotox 4%, NPC1 promoter act 1%, Rab9 promoter act 0% and FLuc counter 2%.
For COc1ccc(NC(=O)/C(C#N)=C\c2ccc(-c3cccc(C(=O)O)c3C)o2)cc1 the results were ELG1 genotox -2%, NPC1 promoter act 7%, Rab9 promoter act 22% and FLuc counter 8.5µM*.
`O=C(/C=C/Nc1ccc(Nc2ccccc2)cc1)c1cccs1` gave ELG1 genotox inconclusive, NPC1 promoter act 4µM*, Luc counter -13%, Rab9 promoter act 2µM* and FLuc counter 4.3µM*.
`O=C(c1ccc(F)cc1)c1cnc(Nc2ccccc2)s1` gave ELG1 genotox inconclusive, NPC1 promoter act 2µM*, Luc counter -3%, Rab9 promoter act 1.3µM* and FLuc counter 0.6µM*.
`O=C1N/C(=N\N=C\c2ccccn2)SC1Cc1cccc(SC(F)F)c1` (stereo not given) gave ELG1 genotox 10%, NPC1 promoter act -1%, Luc counter -2%, SMN2 splice up -81%, Rab9 promoter act -10% and FLuc counter 15µM*.
For Cc1nc2ccc(NC(=O)CCC3CCCC3)cc2s1 the results were ELG1 genotox inconclusive, NPC1 promoter act inconclusive, Rab9 promoter act inconclusive and FLuc counter 12µM*.
Screening Cc1ccc(NCc2ccccc2O)cc1C returned ELG1 genotox inconclusive, NPC1 promoter act 14%, Luc counter -2%, SMN2 splice up 17%, Rab9 promoter act 20% and FLuc counter inconclusive.
For COc1ccc(CCNC(=O)CSc2nc3sc(C(=O)O)c(C)c3c(=O)[nH]2)cc1OC the results were ELG1 genotox 1%, NPC1 promoter act 2%, Rab9 promoter act 4% and FLuc counter 0%.
Screening Oc1ccc(C=Nc2ccc(N3CCOCC3)cc2)c(O)c1 returned ELG1 genotox -1%, NPC1 promoter act 11%, Luc counter -8%, SMN2 splice up 4%, Rab9 promoter act -4% and FLuc counter 17µM*.
COc1ccccc1C(=O)CSc1ccccn1 was read as ELG1 genotox inconclusive, NPC1 promoter act 28%, Luc counter -2%, SMN2 splice up 28%, Rab9 promoter act inconclusive and FLuc counter 17µM*.
For CCOC(=O)C1CCN(c2ncnc3c2cnn3-c2ccc(Cl)cc2)CC1 the results were ELG1 genotox 0%, NPC1 promoter act 1%, Luc counter 0%, SMN2 splice up -46%, Rab9 promoter act -2% and FLuc counter inconclusive.
Screening CCCC12CN3CC(CCC)(CN(C1)C3c1c(C)[nH]c(=O)[nH]c1=O)C2=O (stereo not given) returned SMN2 splice up -5% and FLuc counter 0%.
Screening COc1ccc(OCCOc2ccc(C)nc2[N+](=O)[O-])cc1 returned ELG1 genotox inconclusive, NPC1 promoter act inconclusive, Luc counter -4%, SMN2 splice up inconclusive, Rab9 promoter act inconclusive and FLuc counter 24µM*.
Screening COc1ccccc1CCNC(=O)C(=O)NCC(c1ccco1)S(=O)(=O)c1ccc(F)cc1 (stereo not given) returned FLuc counter 0%.
For COc1cc(-c2nnn(Cc3ccccc3C)n2)cc(OC)c1OC the results were ELG1 genotox 6%, NPC1 promoter act -5%, Rab9 promoter act 4% and FLuc counter 1%.
For O=C(O)c1ccc(Nc2nc(-c3cc4ccccc4oc3=O)cs2)cc1O the results were ELG1 genotox 9%, NPC1 promoter act 8%, Luc counter 1%, SMN2 splice up 1%, Rab9 promoter act 2% and FLuc counter 4.8µM*.
Cc1cc(-c2nnc3n2N=C(c2ccccc2)CS3)n[nH]1 was read as ELG1 genotox inconclusive, NPC1 promoter act 0%, Rab9 promoter act 6% and FLuc counter 0%.
CNc1ccccc(C(=O)/C=C/c2ccccc2OC)c1=O was read as ELG1 genotox -5%, NPC1 promoter act 1%, Luc counter -5%, SMN2 splice up -24%, Rab9 promoter act 2% and FLuc counter 21µM*.
COc1cc(CN(C(=O)COc2ccccc2Cl)c2ccccn2)cc(OC)c1OC was read as FLuc counter 6%.
COc1ccc(C2(C)NC(=O)N(CC(=O)NC3CC3)C2=O)cc1 (stereo not given) was read as ELG1 genotox 1%.
O=C(O)/C=C/C(=O)Nc1ccccc1C(=O)OCC(=O)c1ccc2c(c1)OCCO2 was read as ELG1 genotox 12%, NPC1 promoter act 2%, Luc counter inconclusive, SMN2 splice up -1%, Rab9 promoter act 15% and FLuc counter 0.19µM*.
For Brc1ccc(-c2cc3c(N4CCN(c5ccccc5)CC4)nccn3n2)cc1 the results were SMN2 splice up 3% and FLuc counter -1%.
For Fc1ccc(-n2ncc3c(N4CCCCCC4)ncnc32)cc1 the results were FLuc counter 0.95µM*.
O=[N+]([O-])c1ccc(CSc2nc3ccccc3[nH]2)cc1 was read as ELG1 genotox inconclusive, NPC1 promoter act 4µM*, Luc counter -6%, SMN2 splice up 16µM*, Rab9 promoter act 2.2µM* and FLuc counter 6µM*.
CC(C)Cn1c(SCc2cccc(F)c2)nc2ccsc2c1=O was read as FLuc counter -11%.
